Test results reported in the supplement of paper PMC9694430.
Counter-ions that a name gives are not always drawn.

test system: LOC_OS02G14120-cb001; assay: thermal shift delta Tm vs DMSO control; higher = stronger stabilization (binding); conditions: 12.5 µM; protein concentration 2 µM
Summary of the method: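 Rice kinase domain constructs, made in E. coli and purified, were placed in 96-well plates at 2 μM in 19.5 μl of 100 mM potassium phosphate pH 7.5, 150 mM NaCl, 10% glycerol and 5 × SYPRO Orange, with compound in DMSO. A temperature ramp from 25°C to 95°C at 0.05°C/s was used for differential scanning fluorimetry. The melting temperature shift is a triplicate mean compared with DMSO-only protein, derived from Boltzmann fits.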
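Further: purified Escherichia coli-expressed rice kinase domain construct.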

Row | Structure (SMILES) | thermal shift delta Tm
1 | COc1cc2ncnc(Oc3ccc(CC(=O)Nc4cnn(C(C)C)c4)cc3)c2cc1OC | 0.06 °C
2 | CN1C(=O)[C@@H](NC(=O)c2n[nH]c(Cc3ccccc3)n2)COc2ccccc21 | 0.71 °C
3 | N[C@@H]1CCCN(c2c(/C=C3\SC(=O)NC3=O)cccc2-c2ccccc2)C1 | -0.31 °C
4 | Cc1cc(C(C)Nc2ccccc2)c2nc(N3CCOCC3)cc(=O)n2c1 (stereo not drawn) | 0 °C
5 | CC#CC(=O)N1CC[C@@H](n2c(=O)n(-c3ccc(Oc4ccccc4)cc3)c3c(N)ncnc32)C1 [ONO-4059 (GS-4059) hydrochloride] | 0.04 °C
6 | COc1cc(OC)c(C=C2C(=O)Nc3ccccc32)c(OC)c1 | 0.94 °C
7 | O=C(Nc1cnn2ccc(N3CCC[C@@H]3c3cc(F)ccc3F)nc12)N1CC[C@H](O)C1 [Larotrectinib (LOXO-101) sulfate] | 3.12 °C
8 | C[C@H](NC(=O)/C(C#N)=C/c1cccc(Br)n1)c1ccccc1 | -1.36 °C
9 | Nc1nccc(Oc2ccc3c(C(=O)Nc4cccc(C(F)(F)F)c4)cccc3c2)n1 | 1.14 °C
10 | Oc1cccc(-c2nc(N3CCOCC3)c3oc4ncccc4c3n2)c1 | 0.49 °C
11 | O=C(c1ccc(Nc2nccc(-c3cc4ccccc4s3)n2)cc1)N1CCC(N2CCCC2)CC1 [IKK-16 (IKK Inhibitor VII)] | 11.1 °C
12 | Cc1cc(C(=O)NOCCO)c(Nc2ccc(I)cc2F)n(C)c1=O | -0.53 °C
13 | c1nc2c(NC3CCCCC3)nc(Nc3ccc(N4CCOCC4)cc3)nc2[nH]1 [Reversine] | 7.96 °C
14 | CC#CC(=O)N1CCC[C@H]1c1nc(-c2ccc(C(=O)Nc3ccccn3)cc2)c2c(N)nccn12 [Acalabrutinib (ACP-196)] | 0.57 °C
15 | CN1CCN(c2nc(C3=C(c4c[nH]c5ccccc45)C(=O)NC3=O)c3ccccc3n2)CC1 [Sotrastaurin] | 1.17 °C
16 | Cc1ccc(-n2nc(C(C)(C)C)cc2NC(=O)NCc2cc(F)ccc2Oc2ccc3c(cnn3CCO)c2)cc1 [Pexmetinib (ARRY-614)] | 4.57 °C
17 | Cc1cc(F)c(Nc2ncnc3cc(OCc4ccccc4)ccc23)cc1O | 0.86 °C
18 | C[C@@H]1COC(Nc2ccc3ncnc(Nc4ccc(OCc5nccs5)c(Cl)c4)c3c2)=N1 [Varlitinib] | 0.74 °C
19 | CCCCNc1ncc2c(-c3ccc(CN4CCN(C)CC4)cc3)cn([C@H]3CC[C@H](O)CC3)c2n1 | 12.2 °C

Row | Structure (SMILES) | thermal shift delta Tm
20 | CCC(=O)Nc1cccc(Oc2nc(Nc3ccc(N4CCN(C)CC4)cc3OC)ncc2Cl)c1 | 0.22 °C
21 | CC(C)(CCCCCC(O)CCCCCC(C)(C)C(=O)O)C(=O)O | 0.05 °C
22 | Cc1c(Cn2c(C)nc3c(C(=O)O)cc(N4CCOCC4)cc32)cccc1C(F)(F)F | -0.38 °C
23 | Cc1ccc(-n2nc(C(C)(C)C)cc2NC(=O)Nc2ccc(OCCN3CCOCC3)c3ccccc23)cc1 [Doramapimod (BIRB 796)] | 0.95 °C
24 | O=S(=O)(NCCNC/C=C/c1ccc(Br)cc1)c1cccc2cnccc12 | 0.95 °C
25 | CN1CCN(c2ccc(-c3ccncc3-c3cc(F)c(O)c(F)c3)cc2)CC1 | 1.22 °C
26 | C=CC(=O)N[C@H]1CCOC[C@H]1Nc1ncc2cc(-c3c(Cl)c(OC)cc(OC)c3Cl)ccc2n1 | 0.55 °C
27 | Cc1cc(Nc2cc(N)ncn2)c(=O)n2c1C(=O)NC21CCCCC1 | 2.1 °C
28 | O=C1NC(=O)C(c2ccccc2[N+](=O)[O-])=C1Nc1ccc(O)c(Cl)c1 | -1.08 °C
29 | Cc1ccccc1CN1C2=NCCN2C(=O)C2=C1CCN(Cc1ccccc1)C2 [TIC10 Analogue] | -0.11 °C
30 | CCNC(=O)Nc1ccc(-c2nc3c(c(N4CCOC[C@@H]4C)n2)CCN(C2COC2)C3)cc1 | -0.29 °C
31 | CC[C@@H]1C(=O)N(C)c2cnc(Nc3ccc(C(=O)NC4CCN(C)CC4)cc3OC)nc2N1C1CCCC1 | 0.27 °C
32 | Nc1nc(N)c2nc(-c3cccc(O)c3)c(-c3cccc(O)c3)nc2n1 | 1.95 °C
33 | CCc1cnn2c(NCc3ccc[n+]([O-])c3)cc(N3CCCC[C@H]3CCO)nc12 | 0.57 °C
34 | COc1ccc(CC(=O)Nc2nc3c(s2)CCc2ccccc2-3)cc1OC | 2.82 °C
35 | CCn1c(N)c(C(=O)NC)c(=O)c2ccc(C#CC(C)(O)COC)nc21 (stereo not drawn) | 1.34 °C
36 | Oc1c(F)cc(-c2cnccc2-c2ccc(N3CCOCC3)cc2)cc1F | 0.35 °C
37 | CCN(CC)CCNC(=O)c1c(C)[nH]c(/C=C2\C(=O)Nc3ccc(F)cc32)c1C [Sunitinib] | 7.49 °C
38 | CC(C)(C#N)c1ccc(N2C(=O)OCc3cnc4ccc(-c5cnc6ccccc6c5)cc4c32)cc1 | 1.27 °C
